One may read the inhibition as the relative decrease from the control value, in per cent.

Each structure is given as a SMILES string. The campaign covered roughly 89,000 compounds. About 440 (0.49%) were called active.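 The calls were made as follows: active = inhibition above the mean inhibition across all screened compounds plus 3 SD (cut at about 11% in these data); inactive = the rest.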 Shown is part of a subset that was picked to be rich in actives.

This assay deals with RNA-editing ligase 1, mitochondrial (Trypanosoma brucei brucei) (UniProt P86926). Description: T. brucei editing ligase REL1 blockade – biochemical, FRET fluorescence, primary screen (AID 1117264).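 Also: 0% = plate median of test wells and 100% = NSC42067 control.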 The note with it: TbREL1 RNA ligation, at 9.66 µM, active compounds read high.
RNA-editing ligase 1, mitochondrial (Trypanosoma brucei brucei), sequence (P86926 whole entry, looked up): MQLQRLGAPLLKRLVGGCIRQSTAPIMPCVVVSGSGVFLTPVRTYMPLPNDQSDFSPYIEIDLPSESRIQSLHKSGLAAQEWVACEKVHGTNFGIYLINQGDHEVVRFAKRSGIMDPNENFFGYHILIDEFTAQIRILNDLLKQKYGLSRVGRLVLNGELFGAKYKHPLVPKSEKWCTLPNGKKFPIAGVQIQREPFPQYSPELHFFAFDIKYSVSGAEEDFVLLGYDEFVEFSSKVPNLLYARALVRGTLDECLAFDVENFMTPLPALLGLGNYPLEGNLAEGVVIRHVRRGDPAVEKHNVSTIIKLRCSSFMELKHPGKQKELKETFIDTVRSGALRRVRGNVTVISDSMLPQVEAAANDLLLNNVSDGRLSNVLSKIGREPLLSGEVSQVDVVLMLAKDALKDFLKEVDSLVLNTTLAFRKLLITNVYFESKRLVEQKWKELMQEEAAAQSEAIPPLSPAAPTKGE
For `Nn1c(SCC(=O)NC2CCCc3ccccc32)nnc1C1CC1` (stereo unspecified), the inhibition was 0.24% (inactive).

With `N#Cc1ccc(C2N=C(c3ccccc3)NO2)cc1` (stereo unspecified), the inhibition is 9.48% (inactive).

With `COc1ccccc1NC(=S)N1CCN(C(c2ccccc2)c2ccccc2)CC1`, the inhibition is -6.34% (inactive).

Regarding `COC(=O)C1=C(C)N(c2ccc(Br)cc2)C(=O)/C1=C\c1ccco1`, the inhibition is 4.92% (inactive).

On to `CCOC(=O)c1ccc(NC(=S)N2CCCC2)cc1`, for which the inhibition is -1.43% (inactive).

Take `Fc1cc(Br)ccc1NC(=S)Nc1cccnc1`: the inhibition is -1.64% (inactive).

Regarding `O=C(OCC(=O)N1CCCC1)c1ccc(Cl)nc1`, the inhibition was 4.11% (inactive).

Take `COc1ccc(CCNC(=O)CSc2nc3[nH]ncc3c(=O)n2-c2cccc(C(F)(F)F)c2)cc1OC`: the inhibition was -1.55% (inactive).

For the compound `Cc1cc(C)cc(NC(=O)NC2CCCCCCC2)c1`, the inhibition is 4.83% (inactive).

As for `Cc1cccc(N2CCN(C(c3ccccc3)c3nnnn3CC3CCCO3)CC2)c1C` (stereo unspecified), the inhibition was -2.64% (inactive).

Consider `O=C(NC1CCCCC1)C1CCCN(S(=O)(=O)c2ccc(Br)s2)C1` (stereo unspecified), for which the inhibition was 1.07% (inactive).

As for `COCCCn1c(SCC(=O)Nc2oc(C)c3c(C)n[nH]c(=O)c23)nc2sc3c(c2c1=O)CCC3`, the inhibition is -6.64% (inactive).

As for `CC(Oc1ccccc1)C(=O)Nc1c2c(nn1-c1ccccc1)CS(=O)C2` (stereo unspecified), the inhibition is 0.74% (inactive).

On to `COc1ccc(NC(=O)C(Br)C(C)C)cc1` (stereo unspecified), for which the inhibition was -2.35% (inactive).

For `CCC(C(=O)OC)n1cnc2scc(-c3ccc(C)cc3)c2c1=O` (stereo unspecified), the inhibition was 2.37% (inactive).

`CCCn1c(CCNc2nc(-c3ccc(OC)cc3)cs2)nc2ccccc21`: the inhibition is 1.63% (inactive).

Turning to `Cc1ccc(C(=O)NCC(=O)NCc2cc(=O)n(C)c(=O)n2C)cc1`, the inhibition was 1.66% (inactive).

For the compound `COC(=O)[C@@]12CCCCC3=C1N(CCC3)C(=O)[C@H]2CC(=O)NCc1cccc2ccccc12`, the inhibition was -3.03% (inactive).

Take `CC(C)Cn1c(N)c(C(=O)NCc2cccs2)c2nc3ccccc3nc21`: the inhibition was 44% (active).

With `COc1ccc(NC(=O)CN(C)C(=O)CNC(=O)C2CCCCC2)cc1`, the inhibition is -1.04% (inactive).

With `CC(C)NC(=O)C1(C)CCCCN1Cc1cccc(C(F)(F)F)c1` (stereo unspecified), the inhibition was -3.05% (inactive).

`C=CCNC(=S)NNC(=O)c1cc(Cl)ccc1OC`: the inhibition was -1.18% (inactive).

With `O=C(CSc1nccn1-c1cccc(F)c1)NC1CCCC1`, the inhibition was -3.03% (inactive).

For the compound `COCC(=O)N(C)[C@H]1C[C@H]2c3cc(Oc4ccccc4C)ccc3CCN2C(=O)[C@H]1[C@H](C)O`, the inhibition is 1.02% (inactive).

For the compound `CCOC(=O)C1CCN(c2c(Nc3cc(C)cc(C)c3)c(=O)c2=O)CC1`, the inhibition was -4.56% (inactive).

On to `CC(C)(C)C1C/C(=C/c2ccco2)C(=O)/C(=C/c2ccco2)C1` (stereo unspecified), for which the inhibition is 32.6% (active).
